Laboratory results: publication PMC4336329 (PLoS ONE, 2015)
About 2,200 (0.71%) of roughly 310,000 compounds showed an effect of 50% or more. Effects have a minus sign here. Shown is part of a subset that was picked to be rich in strong results.

Target: human ether-à-go-go-related gene (hERG) potassium channel (human, UniProt Q12809)
Experiment: primary screen, population patch clamp on CHO cells stably expressing hERG; higher = less effect of the substance
Procedure: Briefly, Chinese hamster ovary (CHO) cells stably expressing the hERG channel were dislodged from tissue culture flasks and dispensed into PPC plates. […] During the recording, background leak currents were estimated by a 100 ms step to -80 mV from an initial holding potential of -70 mV and subtracted from the subsequent current measurement. The campaign was conducted in two phases using slight differences in recording protocol. In the first phase, the initial voltage pulse used a 100 ms step to -30 mV from a holding potential of -70 mV, a 2 s conditioning step to +25 mV, and a 2 s test step to -30 mV. During the second phase of the screen, the potential during the conditioning step was raised to +45 mV. In both phases of the campaign, a secondary voltage pulse was applied using the same parameters as the second phase initial pulse. The initial and secondary pulses were applied in the absence of compound, and upon application of 1 μM and 10 μM test concentrations. Small molecule effects on hERG current density were quantified by […].

Sequence of human ether-à-go-go-related gene (hERG) potassium channel (Q12809 whole entry, looked up): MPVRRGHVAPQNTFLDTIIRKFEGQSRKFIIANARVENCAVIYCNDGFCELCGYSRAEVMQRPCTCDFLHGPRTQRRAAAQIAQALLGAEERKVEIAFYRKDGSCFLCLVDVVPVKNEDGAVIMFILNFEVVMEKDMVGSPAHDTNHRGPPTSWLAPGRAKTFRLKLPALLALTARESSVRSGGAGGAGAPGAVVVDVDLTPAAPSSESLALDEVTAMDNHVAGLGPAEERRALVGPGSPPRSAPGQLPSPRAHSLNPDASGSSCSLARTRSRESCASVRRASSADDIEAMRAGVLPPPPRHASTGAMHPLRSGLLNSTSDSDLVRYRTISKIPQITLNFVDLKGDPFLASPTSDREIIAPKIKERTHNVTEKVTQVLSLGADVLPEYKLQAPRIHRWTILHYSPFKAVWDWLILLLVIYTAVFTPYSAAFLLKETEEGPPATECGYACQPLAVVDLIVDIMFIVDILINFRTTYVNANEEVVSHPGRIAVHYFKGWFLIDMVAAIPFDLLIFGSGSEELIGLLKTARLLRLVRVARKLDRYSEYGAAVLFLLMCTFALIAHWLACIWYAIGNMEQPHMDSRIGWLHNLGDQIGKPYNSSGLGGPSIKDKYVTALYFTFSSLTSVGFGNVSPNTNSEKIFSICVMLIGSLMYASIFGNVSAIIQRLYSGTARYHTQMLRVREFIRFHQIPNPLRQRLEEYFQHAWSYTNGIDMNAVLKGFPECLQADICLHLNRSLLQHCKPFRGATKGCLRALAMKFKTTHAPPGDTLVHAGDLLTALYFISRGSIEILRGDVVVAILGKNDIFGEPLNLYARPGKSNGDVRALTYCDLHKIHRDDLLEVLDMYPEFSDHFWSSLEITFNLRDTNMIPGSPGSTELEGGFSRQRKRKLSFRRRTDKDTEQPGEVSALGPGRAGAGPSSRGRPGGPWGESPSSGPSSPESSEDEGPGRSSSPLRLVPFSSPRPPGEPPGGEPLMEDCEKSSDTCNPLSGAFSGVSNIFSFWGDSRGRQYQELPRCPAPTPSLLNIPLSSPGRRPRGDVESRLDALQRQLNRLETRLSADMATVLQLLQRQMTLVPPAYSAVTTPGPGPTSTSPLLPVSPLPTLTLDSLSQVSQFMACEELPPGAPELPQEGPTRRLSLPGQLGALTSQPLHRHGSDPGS

| SMILES | hERG current change (%, negative = inhibition) at 1uM [%] |
| --- | --- |
| COCCn1c(SCC(=O)N2CCOCC2)nc2ccccc2c1=O | 5.32 |
| CCCn1c(=N)c(C(=O)NCC2CCCO2)cc2c(=O)n3cccc(C)c3nc21 (centres unmarked) | -78.3 |
| CS(=O)(=O)Nc1ccc(C2=NN(S(=O)(=O)c3ccc(F)cc3)C(c3ccco3)C2)cc1 (centres unmarked) | -15.6 |
| Cc1cc2n(n1)SC(Nc1cc(Cl)ccc1Cl)N2 (centres unmarked) | 7.4 |
| COc1ccc(S(=O)(=O)NCCC(C)C)cc1C | 4.62 |
| C#Cc1ccc(CN2CCN(CCCc3ccccc3)C(CCO)C2)cc1 (centres unmarked) | -14.1 |
| CCN(c1ccccc1)S(=O)(=O)c1cccc(C(=O)NCC2(N(C)C)CCCCC2)c1 | -11 |
| O=c1[nH]c(C2CCCN(S(=O)(=O)c3ccc(F)cc3)C2)nc2c1nnn2Cc1ccccc1 (centres unmarked) | 7.82 |
| Nc1nc(N2CCOCC2)nc2ccccc12 | -8.34 |
| Cc1ccc(SC[C@H](Cc2ccccc2)N2CCN(CCc3ccccc3)CCC2=O)cc1 | 8.27 |
| CCN(CC)S(=O)(=O)c1ccc(NCCCn2ccnc2)c([N+](=O)[O-])c1 | -7.58 |
| CCN1CCN(C(=O)C2CCN(Cc3nc(-c4cccc(Cl)c4)oc3C)CC2)CC1 | -21 |
| CC(C(O)c1ccc(O)cc1)N1CCC(Cc2ccccc2)CC1.O.O=C(O)C(O)C(O)C(=O)O (centres unmarked) | -37.8 |
| Cc1cc(C)c[n+](-c2nc3ccccc3nc2[N-]S(=O)(=O)c2cccs2)c1 | 2.45 |
| C/C(=N\O)C(C)(C)Nc1ccc(Cl)cc1 | 10.9 |
| C=CCN1C(=O)NC(=O)C(CCc2ccncc2)(CCc2ccncc2)C1=O | -12.3 |
| COc1ccc(C(=O)C2CCCN(Cc3cn[nH]c3-c3ccccc3)C2)cc1OC (centres unmarked) | -75.4 |
| O=C(CN1CCC(Cc2ccccc2)CC1)N1CCc2ccccc2C1 | -62.2 |
| O=c1[nH]c2ccccc2n1C1CCCCC1 | 7.5 |
| Cn1c(SCc2ccc(C#N)cc2)nnc1-c1ccncc1 | 6.61 |
| O=C(NCc1ccncc1)c1cc(S(=O)(=O)N2CCOCC2)c(Cl)cc1Cl | 12.6 |
| Cc1ccc(CN2C3CCCC2CC(NC(=O)c2ccc(C)cc2)C3)cc1 (centres unmarked) | -77.3 |

| SMILES | hERG current change (%, negative = inhibition) at 1uM [%] |
| --- | --- |
| Cl.OC(COc1ccc(Br)cc1)CN1CCC(Cc2ccccc2)CC1 (centres unmarked) | -83.7 |
| CCOc1ccc(Nc2ncnc3c2cnn3Cc2ccccc2)cc1 | 8.72 |
| O=C(N/C(=C/c1ccc([N+](=O)[O-])cc1)C(=O)N1CCOCC1)c1ccco1 | -34.6 |
| Cc1[nH]c2ccccc2c1/C=C/c1nc2ccccc2c(=O)n1-c1cccc([N+](=O)[O-])c1 | 8.08 |
| CCOC(=O)C1(Cc2ccc(Cl)cc2)CCN(Cc2cn(CC)nc2C)CC1 | -28.5 |
| COc1cc(C(=O)N2CCC(n3cnc4cc(F)ccc43)CC2)cc(OC)c1OC | -9.25 |
| Cc1ccc(-n2ncc3c2CC(C)(C)CC3NC(=O)CCn2cncn2)cc1 (centres unmarked) | -78.5 |
| CCOC(=O)c1ccc(NC(=O)c2nc[nH]c2C(=O)NCCCNC(=O)c2[nH]cnc2C(=O)Nc2ccc(C(=O)OCC)cc2)cc1 | 13.8 |
| CC(O)C[NH+]=c1cc(-c2ccccc2)oc2ccc(Cl)cc12.F[B-](F)(F)F (centres unmarked) | -57 |
| CN(c1ccc(C(=O)NCCSCc2ccc(Cl)cc2)cc1)S(=O)(=O)c1ccccc1 | 14.1 |
| COc1ccc(/C=N\NC(=O)c2ccccc2)cc1COc1ccc(F)cc1 | 4.81 |
| Cc1cccn2c(=O)c3cc(C(=O)NCCN4CCOCC4)c(=N)n(Cc4ccc(F)cc4)c3nc12 | -13.3 |
| Cl.OC(COc1ccc(Cl)cc1)CN1CCN(c2ccccc2)CC1 (centres unmarked) | 0.0675 |
| O=C(COc1ccc([N+](=O)[O-])cc1)N1CCc2ccccc2C1 | -15 |
| COc1cc(C2C(C(=O)c3cccs3)=C(O)C(=O)N2c2cc(C)on2)ccc1O (centres unmarked) | 2.84 |
| COc1cccc(N2CCN(Cc3nc(N)nc(Nc4ccccc4)n3)CC2)c1 | -31.9 |
| CCOc1ccc(C(C)=O)cc1CN1C(=O)NC2(CCCCCCC2)C1=O | -51.8 |
| Cl.Nc1nc(N2CCN(c3ccccn3)CC2)nc2ccccc12 | -52.8 |
| CCN1CCN(c2ccc(S(=O)(=O)N3CCCCC3)cc2NC(=O)c2ccc(OC(F)F)cc2)CC1 | -56.4 |
| CCC(C)(C)NC(=O)CN(C(=O)c1snc(C(N)=O)c1N)c1ccc2c(c1)OCO2 | 3.43 |
| Cc1cccc(-n2ncc3c(NC(C)C)ncnc32)c1 | 12.7 |
| COc1ccccc1-c1nc2n(n1)C(c1cccs1)C(C(=O)Nc1cccnc1)=C(C)N2 (centres unmarked) | 0.0177 |

| SMILES | hERG current change (%, negative = inhibition) at 1uM [%] |
| --- | --- |
| COCc1ccc(C(=O)N(C)CC2CCCN(CCc3ccccc3F)C2)o1 (centres unmarked) | -11.7 |
| COC(=O)C(CC(C)C)NC(=O)c1ccc([N+](=O)[O-])cc1 (centres unmarked) | 0.193 |
| Cc1cc(C)c[n+](CC(=O)c2c(C)cc(C)c([N+](=O)[O-])c2C)c1.[Br-] | -52.7 |
| COc1ccc(OCC(O)CN2CCNCC2)cc1.Cl (centres unmarked) | 14.6 |
| Cc1ccc(/C=N/Nc2nnc(Cl)c3ccccc23)cc1 | -1.46 |
| O=C(Cc1coc2cc3c(cc12)CCC3)NC1CCCCCCC1 | 0.112 |
| O=C(c1nc2ccccn2c1CN1CCN(c2ccccc2O)CC1)N1CCCC1 | 26 |
| O=C(NCc1ccco1)c1ccc2c(=O)n(Cc3ccco3)c(SCC(=O)N3CCCC3)nc2c1 | -66.9 |
| COc1ccc(NC(=S)Nc2ccc(OC)cc2OC)c(OC)c1 | 17.8 |
| CCCCCCCCCCCCOC1OC(CO)C(O)C(O)C1NC(C)=O (centres unmarked) | 4.7 |
| O=C(N/N=C/c1ccsc1)c1ccccn1 | 16.7 |
| O=C(O)CC1SC(=O)N(CC(=O)c2ccccc2)C1=O (centres unmarked) | 8.06 |
| NS(=O)(=O)c1ccc(NCCCn2ccnc2)c([N+](=O)[O-])c1 | 12 |
| CC(C)(C)n1nc2c(c1NC(=O)c1ccc(C(F)(F)F)cc1)CS(=O)(=O)C2 | -9.67 |
| CS(=O)(=O)O.O.Oc1ccc2c3c1O[C@H]1c4oc5ccccc5c4C[C@@]4(O)[C@@H](C2)N(CC2CC2)CC[C@]314 | -68.1 |
| COC(=O)c1ccc(CN2CCN(CCCc3ccccc3)C(CCO)C2)cc1 (centres unmarked) | -29.1 |
| C/C(=N\NC(=O)c1cc(C)[nH]n1)c1ccc(-c2ccccc2)cc1 | 13.7 |
| Cn1c2ccccc2c2nnc(SC3CCOC3=O)nc21 (centres unmarked) | 3.35 |
| O=C(O)C1=C[C@@H](C2CC2)C[C@@H](OCCCCO)O1 | 10.7 |
| O=C(Nc1ccccc1)c1cc(S(=O)(=O)N2CCCCC2)ccc1N1CCOCC1 | 12.6 |
| O=C(COC(=O)CCN1C(=O)c2ccccc2C1=O)Nc1ccccc1[N+](=O)[O-] | 16.6 |
| CSc1ccc(-c2nc3cnccn3c2Nc2ccc3c(c2)OCO3)cc1 | 9.9 |

| SMILES | hERG current change (%, negative = inhibition) at 1uM [%] |
| --- | --- |
| CCOC(=O)COc1ccc(CCNC(C)=O)cc1 | 17.8 |
| COc1ccc(-c2nc3cc(C)ccn3c2NCC2CCCO2)cc1OC.Cl (centres unmarked) | -55.3 |
| CN(CC(=O)NCc1ccccc1)Cc1ccc(Cl)cc1 | 2.36 |
| CCOC(=O)C1CCCN(CC(=O)Nc2c(C(=O)OC)[nH]c3ccc(Br)cc23)C1 (centres unmarked) | -3.53 |
| NC1=Nc2cccc3cccc1c23 | 12.8 |
| Cl.O=C(NCCN1CCCC1)c1cccc(Cl)c1 | -13.1 |
| O=C(CCn1nnc2ccccc2c1=O)N[C@@H](Cc1c[nH]c2ccccc12)C(=O)O | 11.6 |
| Brc1ccc(-[n+]2c(-c3ccccc3)cc(-c3ccccc3)cc2-c2ccccc2)cc1.[O-][Cl+3]([O-])([O-])[O-] | -18.7 |
| O=C(CC1CCCCC1)c1c(O)c2ccccc2oc1=O | -4.69 |
| COc1cccc(-n2c(SCC(=O)NC(C)(C)C)nnc2-c2ccoc2C)c1 | -3.46 |
| CC(=O)Nc1ccc(SC[C@H](Cc2ccccc2)N2CCN(CCc3ccccc3)CCC2=O)cc1 | 4.37 |
| O=c1cc(-c2ccccc2)oc2ccccc12 | 13 |
| COc1ccc(CN2C=C3C(=O)C(C)(OC(=O)C4CCCC4)C(=O)C=C3C=C2c2ccsc2)cc1 (centres unmarked) | -2.57 |
| CCCOc1ccc(C(=O)N2CCN(c3ccc(NC(=O)CC)cc3Cl)CC2)cc1 | -58.7 |
| O=C(CCc1ccccc1)Nc1ccnn1C1CCN(C/C=C/c2ccccc2)CC1 | -24.2 |
| CCOc1cc(C2C3=C(CC(C)(C)CC3=O)N(CCCOC)C3=C2C(=O)CC(C)(C)C3)ccc1O | 14 |
| N=c1c(C(=O)NCC2CCCO2)cc2c(=O)n3ccccc3nc2n1Cc1ccccc1 (centres unmarked) | -72.3 |
| CC(C)OC(=O)/C(=C\c1ccccc1)NC(=O)c1ccccc1 | 9.47 |
| CC(=O)N1CCN(CC(=O)Nc2ccccc2Sc2ccc(Cl)cc2)CC1 | -58.3 |
| CCOC(=O)C1(CCc2ccccc2)CCN(Cc2ccco2)CC1 | -42.7 |
